High-throughput results as filed in PubChem.
ST2 inh: blocks human ST2 binding to IL-33; Q01638; AlphaLISA ST2-Fc/biotin-IL-33 interaction, 1 h; 78,000 compounds, 2.3% hits; AID 1259354; inhibition, % for hits at 17 µM; in the data active means inhibition above about 30%
* hit, by the source's call; i = inactive; ! = not confirmed by another sample. The full list was thinned out, with hits kept by preference.

SMILES | ST2 inh
Cc1cccc(OCC(=O)Nc2ccc(N3CCCC3)cc2)c1C | 66%*
Cc1nc(CCNC(=O)c2c3c(nn2C)CCCC3)sc1C | i
CCCCOc1ccc(OC(=O)c2ccc(Br)o2)cc1 | i
O=C(Cn1cnc2sc3c(c2c1=O)CCCC3)NCC(=O)N1CCC(Cc2ccccc2)CC1 | i
O=C(CSc1ccccn1)NC1CC1 | i
Cc1nn(CCNS(=O)(=O)NCc2ccccc2)c(C)c1Cl | i
CC1CN(S(=O)(=O)c2ccc(Cl)c(C(=O)Nc3ccccc3[N+](=O)[O-])c2)CC(C)O1 (stereo not drawn) | i
COc1ccc(/C=C(\C)c2nc(C)c(-c3ccccc3)c(=O)[nH]2)cc1 | i
Cc1nc(C)n(CCCNC2CCN(C(=O)c3ccccc3)CC2)n1 | i
CCN1C(=O)N(CCN(C)C)C(=O)C12CCN(Cc1ccc(SC)cc1)CC2 | 51%*
COc1ccc(-c2csc(/C(C#N)=C/c3ccccc3[N+](=O)[O-])n2)cc1 | i
CCN(CC)CCNC(=O)CN1C(=O)/C(=C\c2ccc(Cl)cc2)Sc2ccccc21 | 33%*
CC(Nc1ncnc2sccc12)c1ccc(-n2cncn2)cc1 (stereo not drawn) | i
CCOc1nc2c(c(=O)n(C)c(=O)n2C)n1Cc1ccccc1Cl | 30%*
CCCCOC(=O)C1=C(C)Nc2ncnn2C1c1ccccc1Cl (stereo not drawn) | i
COc1ccc(CNC(=O)[C@H]2O[C@H](CCN3CCN(c4ccccc4)CC3)CC[C@@H]2O)cc1 | i
CCN(CC)[C@H]1[C@@H]2OC[C@@H](O2)[C@@H](NC(=O)Nc2ccccc2)[C@@H]1O | i
Cc1[nH]nc2c1C(c1c(F)cccc1F)C(C#N)=C(N)O2 (stereo not drawn) | 32%*
O=C(CN1N=NC2C(=O)N(c3ccccc3)C(=O)C21)Nc1cccc(F)c1 (stereo not drawn) | i
COc1ccc(S(=O)(=O)NC2CC2)cc1OC | i
CCOc1cc(/C=C2\C(=O)Nc3ccc(Br)cc32)c(Br)cc1OC | 41%*
CC(=O)NC(=O)c1cc2cc(Br)ccc2oc1=Nc1ccccc1F | i
O=C(COc1ccccc1)Nc1ccc(Cl)cc1 | i
Cc1cc(C)nc(NS(=O)(=O)c2ccc(NC(=O)c3ccc(Br)cc3)cc2)n1 | i
CCc1cccc(OCCOCCN2CCCC2)c1 | i
SMILES | ST2 inh
CN(Cc1nc(-c2cccs2)no1)Cc1n[nH]c2c1CCCCC2 | i
Cc1ccc(-n2c(SCc3cccc(F)c3)nc3c(c2=O)SCC3)cc1 | 33%*!
O=C(NC[C@H]1O[C@@H](CO)[C@@H](O)[C@H]1N1CCN(c2ccccc2)CC1)c1cccc(F)c1 | 92%*
CCN(CC)C(=O)c1ccc([N+](=O)[O-])o1 | i
COc1cc(/C=C2\SC(c3ccccc3)=NC2=O)cc(Br)c1O | 40%*
N#Cc1c(N)nc2c(c1-c1cccc(Br)c1)CCCCC2 | i
CCc1cc2c(N3CCN(c4ccccn4)CC3)ncnc2s1 | i
Cc1noc([C@@H]2C[C@H](NC(=O)c3ccco3)CN2C)n1 | i
Cc1c(Cl)c(C)c([N+](=O)[O-])c(O)c1C=Nc1cccc(C(=O)O)c1 | i
COc1ccc(/C=C2/C(=O)N=C(N)N2C)cc1OC | i
CC(=O)N1/C(=C/c2ccc(N(C)C)cc2)C(=O)c2ccccc21 | 66%*
CC(=O)N(C1=C(N2CCCCC2)C(=O)c2ccccc2C1=O)c1cccc(Cl)c1 | 61%*
CC(=O)Nc1nsc(Nc2ccc(Cl)c(Cl)c2)n1 | i
O=C1OC2(CCCC2)OC(=O)C1=Cc1cc(Cl)c(O)c(Cl)c1 | i
O=C(NCc1cccnc1)C1CCN(CC2CC=CCC2)CC1 (stereo not drawn) | i
O=C(/C=C/c1ccc(O)c(O)c1)O[C@@H]1[C@H](O)C[C@@](O)(C(=O)O)C[C@H]1OC(=O)/C=C/c1ccc(O)c(O)c1 | i
COc1cc(/C=C2\SC(N)=NC2=O)cc(OC)c1O | i
Cc1cc(NC(=O)c2cc(-c3ccc4c(c3)OCO4)on2)no1 | i
CC(C)c1ccc2oc(-c3ccc(NC(=O)c4ccco4)cc3)nc2c1 | i
CCC(=O)N1N=C(C)CC1(O)c1cccnc1 (stereo not drawn) | i
COc1ccc(S(=O)(=O)N=C2C=C(Nc3ccccc3OC)C(=O)c3ccccc32)cc1 | 94%*
COc1ccc(-c2cc3cc(OC)c(OC)cc3c(C)n2)cc1OC | i
Cc1ccc(CN2C[C@H](O)C[C@H]2c2nc(-c3ccc(C)c(F)c3)no2)cc1 | i
COc1cc(C2N(Cc3ccccc3)CCN2Cc2ccccc2)ccc1O | i
COc1cc(/C=C/c2cc(O)cc(O)c2)ccc1O | i
COC(=O)c1cccc(C(=O)N2CCC3(CC2)CC3C(=O)NCCc2cccc(OC)c2)c1 (stereo not drawn) | i
Cc1ccc(S(=O)(=O)Nc2c(F)c(F)c(F)c(F)c2Cl)cc1 | i
O=C1C(Nc2ccccc2)=CC(c2ccc(O)cc2)N1c1ccccc1 (stereo not drawn) | i
COC(=NS(=O)(=O)c1ccc(Cl)cc1)c1ccccc1 | i
